Source: PubChem BioAssay (PCMD)
The entries come from a sample that favours hits as a whole.
FXIIa single: human FXIIa protease inhibitors, primary screen, biochemical, single well | actives 0.2% (n = 33,000) | inhibition, % at 10 µM | purified human FXIIa, AMC substrate fluorescence, 2 h; in the data active = inhibition above about 30%;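 also: 0% = enzyme with vehicle only and 100% = no enzyme blank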
FXIa inh: human FXIa protease inhibitors, primary screen, biochemical, single compound per well | Coagulation factor XI (Homo sapiens), P03951 | purified human FXIa, fluorogenic AMC substrate cleavage | inhibition, % at 10 µM | actives 0.3% (n = 33,000) | AID 687, 2007;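 active = inhibition above 40% in the primary screen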;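 also: 0% = enzyme without compound and 100% = blank wells lacking enzyme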
Target sequence (P03951 19-387 limits assumed): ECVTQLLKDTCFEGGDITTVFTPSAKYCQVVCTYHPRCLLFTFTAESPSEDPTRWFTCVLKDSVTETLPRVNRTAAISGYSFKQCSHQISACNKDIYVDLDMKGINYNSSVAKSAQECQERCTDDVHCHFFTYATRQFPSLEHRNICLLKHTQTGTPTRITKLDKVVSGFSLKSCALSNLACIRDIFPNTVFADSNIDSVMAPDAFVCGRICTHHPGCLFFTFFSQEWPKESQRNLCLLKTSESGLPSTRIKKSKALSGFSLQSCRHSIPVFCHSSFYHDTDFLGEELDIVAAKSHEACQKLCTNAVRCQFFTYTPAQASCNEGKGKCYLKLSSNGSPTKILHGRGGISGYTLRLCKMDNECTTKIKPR
Target sequence (P03951 388-625 limits assumed): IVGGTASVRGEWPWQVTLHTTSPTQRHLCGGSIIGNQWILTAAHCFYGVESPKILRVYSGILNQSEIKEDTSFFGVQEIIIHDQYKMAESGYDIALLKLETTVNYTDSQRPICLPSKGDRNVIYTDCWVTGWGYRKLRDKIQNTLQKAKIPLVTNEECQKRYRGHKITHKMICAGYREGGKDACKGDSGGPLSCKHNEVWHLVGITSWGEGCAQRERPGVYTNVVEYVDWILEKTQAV
* hit, by the source's call.

For O=C(c1cn(-c2ccccc2)nc1-c1ccncc1)n1nnc2ccccc21 the results were FXIIa single 89* and FXIa inh 96*.
`Cc1ccc(-c2n[nH]c(=O)c3ccccc23)cc1S(=O)(=O)NCCO` gave FXIIa single 38* and FXIa inh -6.
`O=C(CCC1CCCCC1)N1CCN(Cc2ccc3c(c2)OCO3)CC1` gave FXIIa single 14 and FXIa inh -7.
For FC(F)(F)c1cnc(Oc2ccccc2-c2nnco2)c(Cl)c1 the results were FXIIa single 7 and FXIa inh -4.
For CC(=O)Oc1ccc2c(C)cc(=O)oc2c1 the results were FXIIa single 32* and FXIa inh 6.
O=C(c1ccco1)N1CCN(C(c2ccccc2)c2nnnn2C2CCCC2)CC1 (stereo not drawn) was read as FXIIa single 1 and FXIa inh -4.
Screening O=C(CSc1nnc(CNC(=O)c2ccccc2F)o1)c1ccccc1 returned FXIIa single -2 and FXIa inh 4.
c1ccc(-c2ccc(-c3cn4c(n3)CCC4)cc2)cc1 was read as FXIIa single -195 and FXIa inh -2.
CSc1nc(Oc2ccc(=O)n(C)n2)nc(N(C)C)n1 was read as FXIIa single 1 and FXIa inh -9.
O=C1c2ccccc2C(=O)N1CC1CCCO1 (stereo not drawn) was read as FXIIa single 11 and FXIa inh 2.
`Cc1c(NC(=O)c2cc(C3CC3)on2)c(=O)n(-c2ccccc2)n1C` gave FXIIa single 4 and FXIa inh 2.
Screening Cc1cc(NC(=O)C(C)C)ncc1NC(=O)Cc1ccccc1 returned FXIIa single 38* and FXIa inh 1.
For COC(=O)/C(=C(/F)Sc1cc(C)c(O)c(C)c1)C(F)(F)F the results were FXIIa single 12 and FXIa inh -8.
Screening CCN(CC(N)=O)S(=O)(=O)c1ccc(Br)cc1 returned FXIIa single -11 and FXIa inh 0.
N#Cc1cc2c(nc1SCC(=O)Nc1sc3c(c1C#N)CCC3)CCC2 was read as FXIIa single 2 and FXIa inh 42*.
For CCn1c(SCC(=O)NC(C)(C)C)nnc1-c1ccccn1 the results were FXIIa single -1 and FXIa inh -9.
`COCC(=O)NC1CCN(C(=O)NCc2ccccc2)CC1` gave FXIIa single 1 and FXIa inh -3.
For O=C(CCCc1ccccc1)N1CCc2ccccc21 the results were FXIIa single -1 and FXIa inh 0.
For C=CCNc1nc(Nc2ccc(-c3nc4ccccc4o3)cc2)nc(N2CCOCC2)n1 the results were FXIIa single -23 and FXIa inh -13.
CC1=CC(=NOC(=O)c2cccc([N+](=O)[O-])c2)C=C(C)C1=O was read as FXIIa single 51* and FXIa inh 8.
`O=S(=O)(Nc1ccc(S(=O)(=O)Nc2cccc3ccccc23)cc1)c1ccccc1` gave FXIIa single 6 and FXIa inh -4.
For Brc1cccc(CN2CCCCCCC2)c1 the results were FXIIa single 0 and FXIa inh -2.
CCOc1ccc(NC(=O)Nc2cc(C)ccc2F)cc1 was read as FXIIa single 5 and FXIa inh 2.
Screening O=C(c1cnsn1)N1CCN(c2ccccn2)CC1 returned FXIIa single 9 and FXIa inh 1.
COC(=O)c1sc(NC(=O)CSc2nncs2)c(C(=O)OC)c1C was read as FXIIa single 4 and FXIa inh -7.
Screening COC(=O)C1=C(C(=O)OC)C2(OC1c1ccccc1C)C(=O)c1ccccc1C2=O (stereo not drawn) returned FXIIa single -17 and FXIa inh 33.
Screening c1ccc(-c2ccc3c(c2)c2c4n3CCN=C4CCC2)cc1 returned FXIIa single 13 and FXIa inh 1.
`CCOc1cc(S(=O)(=O)NCc2ccccc2)c(OCC)cc1-n1cnnn1` gave FXIIa single 5 and FXIa inh -2.
COC(=O)CSc1nnc(C)n1-c1ccc(C)cc1 was read as FXIIa single 9 and FXIa inh -6.
For FC(F)(F)c1cnc(Oc2ccc(-c3nnco3)cc2)c(Cl)c1 the results were FXIIa single 31* and FXIa inh -1.
For CCOC(=O)N=S(=O)(Oc1ccc([N+](=O)[O-])cc1)c1ccccc1 (stereo not drawn) the results were FXIIa single 6 and FXIa inh 44*.
COC(=O)c1[nH]c2ccc(Br)cc2c1NC(=O)CN1CCCc2ccccc21 was read as FXIIa single 3 and FXIa inh 45*.
Screening CC12CCC(C(=O)Nc3ncc([N+](=O)[O-])s3)(OC1=O)C2(C)C (stereo not drawn) returned FXIIa single 5 and FXIa inh 4.
`CCN(CC)c1ccc(C2NCC(c3ccc([N+](=O)[O-])cc3)O2)cc1` (stereo not drawn) gave FXIIa single 2 and FXIa inh -5.
CCc1ccc(NC(=O)Cn2nc(C(F)(F)F)c3c2CCC3)cc1 was read as FXIIa single 2 and FXIa inh 44*.
Cc1ccc2nsnc2c1S(=O)(=O)NCCc1c(C)[nH]c2ccc(F)cc12 was read as FXIIa single 0 and FXIa inh 12.
For CC1(C)c2ssc(=S)c2-c2ccccc2N1C(=O)c1ccco1 the results were FXIIa single 34* and FXIa inh 4.
For COc1ccccc1-c1noc(-c2ccccc2C(=O)Nc2cccnc2)n1 the results were FXIIa single 6 and FXIa inh 23.
Screening O=C(NC1CCCCC1)C(c1ccc(F)cc1)N(Cc1ccc2c(c1)OCO2)C(=O)c1cnsn1 (stereo not drawn) returned FXIIa single 5 and FXIa inh -10.
For COC(=O)c1ccc(NC(=O)c2ccccc2SC)cc1 the results were FXIIa single 7 and FXIa inh 1.
`COC(=O)c1cccc(Oc2nc(N3CCOCC3)nc(N3CCOCC3)n2)c1` gave FXIIa single 4 and FXIa inh 1.
`O=S(=O)(Nc1cccc2nsnc12)c1ccccc1` gave FXIIa single 8 and FXIa inh 48*.
Screening O=C1[O][Bi][O]c2ccccc21 returned FXIIa single -13 and FXIa inh -16.
`CCOC(=O)COc1ccc(S(=O)(=O)Nc2ccc(C)cc2)cc1` gave FXIIa single 11 and FXIa inh 2.
For CCOC(=O)C1=C(C)NC2=C(C(=O)CC(C)(C)C2)C1c1coc2ccccc2c1=O (stereo not drawn) the results were FXIIa single 5 and FXIa inh 7.
Screening COc1cc2c(cc1NS(=O)(=O)N1CCCCC1)oc1ccccc12 returned FXIIa single 6 and FXIa inh -7.
For O=C(CSc1ncn[nH]1)NCCOc1ccccc1 the results were FXIIa single -1 and FXIa inh -2.
CCn1c(CSc2nc3ccccc3s2)nc2ccccc21 was read as FXIIa single 3 and FXIa inh -7.
`Cc1noc(C)c1COc1ccc(C(=O)OCC(=O)NC2CCCCC2C)cc1` (stereo not drawn) gave FXIIa single 5 and FXIa inh -4.
For Cc1cc(NC(=O)c2cccc(F)c2)ncc1NC(=O)c1ccco1 the results were FXIIa single 5 and FXIa inh -2.
Screening Cc1ccc(C(=O)n2nc(-c3cccnc3)nc2N)cc1 returned FXIIa single 92* and FXIa inh 42*.
Screening Cc1cc(NC(=O)CN2CCN(c3ccc(O)cc3)CC2)no1 returned FXIIa single -3 and FXIa inh -6.
